Bioassay records deposited in PubChem BioAssay by National Center for Advancing Translational Sciences (NCATS).
RORgamma inh: blocks mouse ROR gamma transcriptional activity; Potency, µM (doses to about 53.6 µM), for the others: at the highest dose activity change, negative = inhibition, actives largely listed as inhibitors; AID 2551; 5.4% of 310,000 active; Drosophila S2 Gal4-RORgamma UAS-luciferase reporter, 20 h; further: nearly all actives have a fitted effect of over 60% in size
Target sequence (P51450 whole entry, looked up, the tested form may be a part): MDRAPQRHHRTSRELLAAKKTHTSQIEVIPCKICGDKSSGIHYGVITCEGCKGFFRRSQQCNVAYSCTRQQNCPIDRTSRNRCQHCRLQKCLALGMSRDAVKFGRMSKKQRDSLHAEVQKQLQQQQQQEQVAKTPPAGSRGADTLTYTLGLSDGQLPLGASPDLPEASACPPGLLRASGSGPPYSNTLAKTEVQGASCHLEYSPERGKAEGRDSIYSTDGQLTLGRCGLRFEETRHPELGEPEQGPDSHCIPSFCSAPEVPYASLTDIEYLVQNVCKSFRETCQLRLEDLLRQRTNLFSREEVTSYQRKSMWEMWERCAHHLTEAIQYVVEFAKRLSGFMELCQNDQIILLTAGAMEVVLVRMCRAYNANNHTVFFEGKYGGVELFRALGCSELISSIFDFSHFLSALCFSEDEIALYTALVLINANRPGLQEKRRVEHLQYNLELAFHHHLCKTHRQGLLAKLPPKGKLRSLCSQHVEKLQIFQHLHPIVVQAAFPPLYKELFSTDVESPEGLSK
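Read-out: Photinus luciferase luminescence; inhibitors lower reporter signal. Insect Schneider cells with Gal4-ROR gamma fusion under metallothionein promoter, UAS reporter; 700 uM final copper sulfate induction, 20 hr, ambient temperature.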
Tau fibril FP: tau fibrillization inhibition (FP); P10636; K18 P301L tau heparin fibrillization, Alexa594 FP, 6 h; Potency, µM (doses to about 57.7 µM), inactives show at the highest dose activity, negative = inhibition, actives largely listed as inhibitors; 0.39% of 280,000 active; further: nearly all actives have a fitted effect of over 55% in size
Target sequence (P10636 561-689 P618L limits assumed): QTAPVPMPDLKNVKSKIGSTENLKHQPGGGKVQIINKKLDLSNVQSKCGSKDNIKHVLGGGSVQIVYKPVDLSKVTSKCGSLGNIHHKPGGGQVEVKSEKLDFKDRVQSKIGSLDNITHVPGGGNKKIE
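Quantitative HTS format: compounds meet 15 uM recombinant K18 P301L tau and Alexa 594-tau tracer in 100 mM sodium acetate pH 7; 20 uM heparin triggers fibrillization at 37 C over 6 hr; FP gives the signal.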
Gal4-VP16 FLuc: counter-screen for ROR gamma inhibitors: Gal4-VP16 reporter | Potency, µM (series often up to 53.6 µM), for the others: at the top dose activity, negative = inhibition, actives largely listed as inhibitors | Drosophila S2 Gal4-VP16 UAS-luciferase, luminescence, 20 h | 3.5% of 310,000 active;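 further: Gal4-VP16 expression switched on by copper sulfate through the metallothionein promoter; nearly all actives have a fitted effect of over 50% in size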
Tau ThT inhib: tau fibrillization inhibition (ThT binding); AID 1460; Potency, µM (series often up to 57.4 µM), for inactives: at the top dose activity, negative = inhibition, hits mostly inhibitors; 2.1% of 270,000 active; recombinant tau K18 P301L, heparin-induced fibrillization, ThT fluorescence; further: nearly all actives have a fitted effect of over 55% in size
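Tau K18 P301L fragment (15 uM unlabeled plus 0.24 uM Alexa 594-labeled) in 100 mM sodium acetate pH 7 with compound, fibrillization induced by 20 uM heparin for 6 hr at 37 C. Thioflavin T (30 uM) added, fluorescence read after 1 hr (ex 450, em 510 nm).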
Tau fluor counter: counter-screen for tau fibril formation inhibitors; tau K18 P301L (four-repeat tau fragment) Alexa594 fluorescence, heparin fibrillization; Potency, µM (series often up to 57.7 µM), for inactives: at the top dose activity change, negative = decrease; 0.93% of 280,000 active; further: nearly all actives have a fitted effect of over 55% in size
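Human K18 P301L tau (15 uM unlabeled plus 0.24 uM Alexa 594-labeled, final) in 100 mM sodium acetate pH 7 was mixed with compound and 20 uM heparin and incubated 6 hr at 37 C.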
* = called active by the depositor; ? = inconclusive; . = no result given; ! = not confirmed by another sample; [ ] = another dose, or the depositor's remark. A selection: hits, their analogues and other compounds. The true share with any hit is near 7.3%. The call rests on the fitted dose curve; in most records, active means well fitted curve in the direction sought with a large enough effect; inconclusive means small, poorly fitted or top-dose-only effect, or another doubt; inactive means no such curve, though single readings can be large; an effect the other way counts as inactive or inconclusive. On the % scale 0 is the no-effect control and ±100 the full control effect; potency means the concentration at half of the fitted maximal effect.

SMILES	RORgamma inh	Tau fibril FP	Gal4-VP16 FLuc	Tau ThT inhib	Tau fluor counter
Cc1noc(C)c1-c1nccc(NCCN2CCOCC2)n1	-19%	.	-2%	.	.
Cn1cccc1C(=O)N1CCC[C@@]2(CCN(Cc3ccccc3)C2)C1	6%	.	4%	.	.
COC(=O)NC(c1cccc(F)c1)[C@]1(C(C)=O)CCCC1=O (some centres undefined)	10%[10 µM]	1%[11.6 µM]	-5%[10 µM]	-18%[11.5 µM]	-15%[11.6 µM]
Cc1ccc(Cl)cc1NC(=O)CC1Sc2ccccc2NC1=O (centres undefined)	.	-5%	.	0%	-8%
Cc1c(Cl)cccc1NC(=S)NCC(C)C	6.3µM*	-5%	?	-4%	-11%
Cc1cc(C)nc(-n2nc(C)cc2NC(=O)CNC(C)c2ccccc2)n1 (centres undefined)	1.6µM*	0%	-27%	-2%	-3%
O=C(NCc1ccccc1)c1nc(S(=O)(=O)Cc2ccc(F)cc2)ncc1Cl	.	1%	.	14%	10%
CCOc1ccc(NC(=O)n2ncc3c(C)cccc32)cc1	0.45µM*	.	1.1µM*	.	.
Brc1ccc2nc(-c3c[nH]c4ccccc34)cn2c1	0.2µM*	7%	?	10µM*	?
O=C(/C=C/c1ccc(O)c(O)c1)c1ccc(S(=O)(=O)N2CCCCCC2)cc1	13µM*	13%	?	?	?
COc1cnc(-c2ccccn2)nc1Oc1cccc(Cl)c1	2.8µM*	3%	16µM*	-14%	-9%
O=C(Nc1c(C(=O)N2CCN(c3ccccn3)CC2)oc2ccccc12)c1cccc([N+](=O)[O-])c1	-6%	.	-10%	.	.
COc1ccc(-c2oc(NC(=O)CCl)c(C#N)c2-c2ccc(OC)cc2)cc1	?	-15%	?	25µM*	16µM*[quencher]
CC(=O)Nc1sc(NC(=O)c2ccco2)nc1-c1cccs1	11%	.	22%	.	.
COc1ccc(N=Nc2c(N)n[nH]c2N)cc1	4%	1%	23%	14µM*	-29%
CCCCCCn1c(/C=C/c2ccccc2)nc2ccccc21	.	8%	.	?	-15%
CCCn1nnnc1NC(=O)CSc1ccc(Cl)cc1	0.89µM*	4%	2.2µM*	0%	6%
Cc1ccc(NC(=S)NNC(=O)C2CC2c2ccc(C)cc2)cc1 (centres undefined)	11µM*	-9%	?	-7%	-11%
COc1cc(/C=N\Nc2ccc([N+](=O)[O-])cc2)ccc1OCC(=O)Nc1ccc(C)c(C)c1	?	2%	-26%	1.6µM*	7.1µM*[quencher]
COc1ccc(N2CCN(c3ccc(C(N)=O)cc3[N+](=O)[O-])CC2)cc1	19%	1%	6%	4.5µM*	?
COC1=C(Nc2ccccc2)C(=O)c2ccccc2C1=O	8%	?	-2%	7.1µM*	?
CNc1oc(-c2cccc3ccccc23)nc1C#N	-21%	11%	0%	-11%	-23%
COC(=O)N1C2=C(c3ccccc3[C@@H]1CC(=O)Nc1ccc3cc4ccccc4cc3c1)[C@@H]1C(=O)N(c3ccccc3)C(=O)[C@@H]1[C@H](C)C2	.	8%[11.6 µM]	.	-10%[11.5 µM]	-15%[11.6 µM]
COC(=O)c1ccc(NC(=O)C[n+]2ccccc2)cc1	14%	.	-3%	.	.
C/C(=N\NC(N)=S)c1cc(-c2ccccc2)c(-c2ccccc2)s1	0.45µM*	.	1.4µM*	.	.
SMILES	RORgamma inh	Tau fibril FP	Gal4-VP16 FLuc	Tau ThT inhib	Tau fluor counter
CCCCCCCCCCCCSCCOCCO	5%	-7%	4%	-18%	-6%
NS(=O)(=O)c1cccc(NC(=O)c2cc(=O)c3ccccc3o2)c1	?	.	0%	.	.
O=C(Cn1ncc2c3ccccc3n(Cc3ccccc3)c2c1=O)NCCCN1CCCCC1	.	0%	.	-12%	-10%
O=C(Nc1cc(Cl)cc(Cl)c1)c1ccc(F)c(S(=O)(=O)N2CCCCCC2)c1	.	?	.	-6%	?
COc1ccccc1CNCC(O)(c1ccc(F)cc1)c1ccc(F)cc1	23%	.	-6%	.	.
Cc1ccc(-c2cc(C(=O)O)c3cc(Br)ccc3n2)o1	-3%	?	3%	20µM*	-16%
CC(C)c1ccc(/C=C/C(=O)NC2CCCCC2)cc1	?	-9%	-15%	-6%	-8%
Cc1ccc(CNS(=O)(=O)c2ccc3[nH]c4c(c3c2)CCCCC4)cc1	.	?	.	3%	?
CCN(CC)c1ccc(NC(=O)c2ccc3c(c2)c(C)c(C)n3C)cc1	30%	12%	-7%	4µM*	?
Cc1ccc(-n2nnnc2SCn2nnc3ccccc3c2=O)c(C)c1	?	6%	7.1µM*	-4%	-10%
Cc1nn(-c2ccccc2)c(C)c1/C=N/n1c(-c2ccc(C(C)(C)C)cc2)n[nH]c1=S	2.2µM*	-1%	-11%	?	-28%
Oc1ccc2ccccc2c1C=Nc1ccccc1-c1nc2ccccc2[nH]1	?	-4%	?	28µM*	?
NNC(=O)c1ccc(Cn2cc(Br)cn2)o1	13%	4%	5%	3%	0%
O=Cc1ccc(OC(=O)Cc2ccc(F)cc2)cc1	-9%	.	-6%	.	.
CC(=O)Nc1cccc(OCC(O)Cn2c(C)nc3ccccc32)c1 (centres undefined)	?	3%	-10%	-8%	-7%
Cc1ccccc1/C=C1\CCCc2ccccc2C1=O	-5%	-13%	5%	?	-13%
Brc1ccc(/C=N/Nc2ccccn2)cc1	?	?	-23%	-13%	-21%
COc1cccc(C(=O)Nc2nnc(-c3cccs3)o2)c1	0.63µM*	2%	0.79µM*	-6%	-10%
Oc1[nH]c2ccccc2c1N=Nc1nc2ccccc2s1	?	7%	-24%	2µM*	?
Cc1cccc(N2C(=S)NC3c4cc(Cl)ccc4OC2(C)C3C(=O)N(C)C)c1 (centres undefined)	?	-3%	-29%	-3%	-3%
CCN(CC)CCn1c(NC(=O)c2ccc(C(F)(F)F)cc2)nc2ccccc21	0.22µM*	0%	0.35µM*	0%	-6%
O=C1c2c(O)ccc(O)c2C(=O)c2c(NCCNCCO)ccc(NCCNCCO)c21	10µM*!	?	?	8.9µM*	3.2µM*[quencher]
